Assay [1] is described as follows: AP1 Signaling Pathway (AID 357; active means well fitted curve in either direction with a large enough effect, not every such curve was filed as active;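 further: ME-180 reporter cells stimulated with EGF at its EC50 level; on the % scale 0 is the no-effect control and ±100 the full control effect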). Particulars: ME-180 AP-1-bla reporter, EGF-induced, beta-lactamase ratio, 5 h; at 17.2 µM (top of the series) unless noted. An outline of the steps: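 A ratiometric CCF4 readout (405 nm excitation; 460 and 530 nm emission) quantified AP-1-driven beta-lactamase in ME-180 cells after 5 h with compound and EC50 EGF; AC50 values were derived for activators and inhibitors.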

Assay [2] can be described thus: NFAT Signaling Pathway (AID 444; active means well fitted curve in either direction with a large enough effect, not every such curve was filed as active;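 further: carbachol stimulus at about its EC50 of 1 µM final; on the % scale 0 is the no-effect control and ±100 the full control effect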). Particulars: Jurkat NFAT-bla M1, carbachol, beta-lactamase ratio, 5 h; at 17.2 µM (top of the series) unless noted. An outline of the steps:
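Read-out: CCF4 FRET ratio (460 nm/530 nm) after 1 h RT dye loading, used for %activity and AC50 from titration series. Cells: Jurkat NFAT-β-lactamase/M1 line, treated with compound plus 1 uM carbachol for 5 h, 37 °C.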

Assay [3] is described as follows: Stat Signaling Pathway (AID 446; active means well fitted curve in either direction with a large enough effect, not every such curve was filed as active;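 further: ME-180 cervical cancer cells given 40 pM IL-6 alongside compound; SIE-controlled beta-lactamase reporter measured as 460/530 nm FRET emission ratio; on the % scale 0 is the no-effect control and ±100 the full control effect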). The settings on record: ME-180 SIE beta-lactamase reporter, IL-6 stimulated, 5 h; at 17.2 µM (top of the series) unless noted. An outline of the steps: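 Emission at 460 and 530 nm (excitation 405 nm) reports SIE-controlled beta-lactamase in ME-180 cells. Cells received compound with 40 pM IL-6 for 5 hrs at 37 C; data scaled between 300 pM IL-6 and 125 nM JAK-inhibitor controls.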

Assay [4] addresses Glucocorticoid receptor (Homo sapiens) (UniProt P04150). Description: GR-GFP Redistribution (AID 450;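 active means compounds whose dose series gives a full or clear partial fitted curve of increased nuclear translocation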; further: potency means the concentration at half of the fitted maximal effect).
Assay [5] shares this target. Description: GR-EFC Redistribution (AID 451; calls by dose curve; further: potency means the concentration at half of the fitted maximal effect). Particulars: CHO-K1 GR-EFC translocation, beta-gal luminescence, 2 h. An outline of the steps: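 Translocation of GR-ED fusion to nuclear EA restores b-gal, read by luminescence after 1 h room-temperature detection. Engineered CHO-K1 biosensor cells, 1,000/well, exposed 2 h at 37 C to titrations up to 46 uM final.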
The target of assay [6] is Mitogen-activated protein kinase 10 (Mus musculus) (UniProt Q61831). Description: JNK3 AlphaScreen Assay (AID 530; active means well fitted curve in either direction with a large enough effect, not every such curve was filed as active;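 further: kinase came from lysate of stimulated human HepG2 cells; signal reports phosphorylation of biotinylated GST-cJun 1-79 at Ser73 with 10 µM ATP; on the % scale 0 is the no-effect control and ±100 the full control effect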). An outline of the steps:
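qHTS titrations with 15 min compound pre-incubation before adding ATP (10 uM final). Read-out: AlphaScreen of Ser73-phosphorylated biotin-GST-cJun using HepG2 lysate JNK3 activated by IL-1β and TNFα.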

The target in assay [7] is 3',5'-cyclic-AMP phosphodiesterase 4B (Homo sapiens) (UniProt Q07343). Description: qHTS Assay for Inhibitors of PDE-IV (AID 607; active means well fitted activation curve with a large enough effect in the main read-out, with a control signal flat, not every such curve was filed as active; further: % of control where 0% means no effect). An outline of the steps: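 The readout is membrane depolarisation from a cAMP-sensing CNG channel, detected with a potential dye at ex 535/em 590. Cells were HEK293-derived (endogenous PDE-IV) at 1000 cells/well, titrated up to 22.9 uM final.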
3',5'-cyclic-AMP phosphodiesterase 4B (Homo sapiens), sequence (Q07343 whole entry, looked up): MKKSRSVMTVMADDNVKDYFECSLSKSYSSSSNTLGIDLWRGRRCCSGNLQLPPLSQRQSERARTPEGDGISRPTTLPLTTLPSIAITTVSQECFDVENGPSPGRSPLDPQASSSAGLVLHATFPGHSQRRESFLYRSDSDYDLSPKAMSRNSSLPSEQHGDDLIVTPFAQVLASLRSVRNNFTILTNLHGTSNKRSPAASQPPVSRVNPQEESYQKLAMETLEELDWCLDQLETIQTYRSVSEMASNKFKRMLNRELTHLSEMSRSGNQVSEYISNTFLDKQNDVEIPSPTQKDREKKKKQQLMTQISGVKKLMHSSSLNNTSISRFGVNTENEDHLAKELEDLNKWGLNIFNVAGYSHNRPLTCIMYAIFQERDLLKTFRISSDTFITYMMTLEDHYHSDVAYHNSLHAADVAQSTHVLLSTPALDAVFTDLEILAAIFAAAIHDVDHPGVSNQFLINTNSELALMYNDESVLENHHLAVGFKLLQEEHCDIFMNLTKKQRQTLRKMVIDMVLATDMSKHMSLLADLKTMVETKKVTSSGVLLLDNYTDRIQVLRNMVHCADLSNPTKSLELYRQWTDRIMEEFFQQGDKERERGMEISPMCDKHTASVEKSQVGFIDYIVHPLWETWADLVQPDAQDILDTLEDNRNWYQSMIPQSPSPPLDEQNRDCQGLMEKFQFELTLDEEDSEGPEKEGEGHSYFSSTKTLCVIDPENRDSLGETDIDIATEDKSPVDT

The target of assay [8] is Guanine nucleotide-binding protein G(i) subunit alpha-1 (Homo sapiens) (UniProt P63096). In words: qHTS Assay for Inhibitors of RGS12 GoLoco Motif Activity (Green Fluorophore) (AID 879).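 Further: 0% = labeled peptide with Gαi1 and full inhibition = labeled peptide alone without protein; negative values mean loss of peptide binding seen as reduced polarization.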 An outline of the steps:
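A drop in FITC polarization marked displacement of the FITC-tagged RGS12 GoLoco peptide (10 nM) from Gαi1 (50 nM). Compounds were incubated 10 min at room temperature in Tris pH 7.5 buffer containing 150 mM NaCl, 0.1 mM GDP and 0.05% NP40; unlabeled peptide titration served as control.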

Assay [9] is described as follows: qHTS Assay for Identification of Small Molecule Antagonists for NFkB Signaling Pathway (AID 895; active means well fitted inhibition curve with a large enough effect in the signal ratio, with a control signal flat, not every such curve was filed as active; the % refers to the signal ratio; further: on the % scale 0 is the no-effect control and ±100 the full control effect). An outline of the steps:
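Beta-lactamase reporter read-out (460 and 530 nm emission ratio, 405 nm excitation, 2 hrs substrate loading RT) after 5 hr stimulation with 10 pM TNF alpha in compound-treated NFkB-bla ME-180 cells in low-serum medium.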

The nature of assay [10]: qHTS Assay for Identification of Small Molecule Agonists for Thrombopoietin (TPO) Signaling Pathway (AID 917). Further: on the % scale 0 is the no-effect control and ±100 the full control effect. An outline of the steps: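 Quantitative HTS for pathway activators: compounds were pin-transferred onto IL-3-starved Ba/F3 cells expressing human TPO receptor, TPO was added at its EC50 (26 pM final), and after 24 hrs at 37 C reporter luciferase was measured.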

The target of assay [11] is Muscarinic acetylcholine receptor M1 (Rattus norvegicus) (UniProt P08482). Description: qHTS Assay for Antagonists of Acetylcholine Muscarinic M1 Receptor: Measurement of IP-One Response (AID 944). Further: nearly all actives have a fitted effect of over 75% in size. An outline of the steps:
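Antagonist mode with rat M1 receptor transfected into CHO cells. Compound is added first for 10 min, carbachol at its EC80 follows for 30 min, and lysis reagents then allow TR-FRET detection of accumulated IP1.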

Assay [12] deals with Pyruvate kinase (Leishmania mexicana) (UniProt Q27686). In words: qHTS Validation Assay for Inhibitors of Leishmania Mexicana Pyruvate Kinase (AID 945).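 Further: 0% = DMSO only neutral control wells.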 An outline of the steps:
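Eight-point qHTS titrations in triplicate, data normalized to DMSO neutral control. Reaction: 0.2 nM LmPYK E451W mutant, 0.5 mM PEP, 0.1 mM ADP, 7 mM MgCl2, pH 7.2, one hour at room temperature; luminescent ATP detection.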

Assay [13] deals with Pyruvate kinase PKM (Homo sapiens) (UniProt P14618). Description: qHTS Assay for Activators of Human Muscle Pyruvate Kinase (AID 954; active means well fitted curve in the direction sought with a large enough effect, not every such curve was filed as active;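 further: 0% = uninhibited enzyme and -100% = no enzyme or full thiadiazolimine inhibition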). An outline of the steps: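 PKM2, human, >95% pure, 0.1 nM; PEP 0.5 mM (Km), ADP 0.1 mM; 50 mM imidazole pH 7.2, 50 mM KCl, 0.01% Tween 20, 0.05% BSA; 1 h RT; luciferase luminescence readout.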
Pyruvate kinase PKM (Homo sapiens), sequence (P14618 whole entry, looked up): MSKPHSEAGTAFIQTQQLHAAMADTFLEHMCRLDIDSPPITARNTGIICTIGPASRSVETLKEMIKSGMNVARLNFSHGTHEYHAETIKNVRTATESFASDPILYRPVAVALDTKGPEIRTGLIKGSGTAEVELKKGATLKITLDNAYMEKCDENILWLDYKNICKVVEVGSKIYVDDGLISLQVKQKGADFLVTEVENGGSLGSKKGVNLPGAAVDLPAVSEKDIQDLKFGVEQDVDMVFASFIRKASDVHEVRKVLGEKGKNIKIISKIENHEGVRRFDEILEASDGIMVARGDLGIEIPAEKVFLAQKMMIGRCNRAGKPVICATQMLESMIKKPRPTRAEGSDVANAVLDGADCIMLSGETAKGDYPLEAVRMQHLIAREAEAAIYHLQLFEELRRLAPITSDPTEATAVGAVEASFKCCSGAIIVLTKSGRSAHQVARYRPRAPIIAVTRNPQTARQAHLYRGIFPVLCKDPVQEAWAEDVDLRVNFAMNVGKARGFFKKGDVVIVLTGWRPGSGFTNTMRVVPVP
The target of assay [14] is Alpha-galactosidase A (Homo sapiens) (UniProt P06280). In words: Counterscreen for Glucocerebrosidase Inhibitors: qHTS Assay for Human alpha-Galactosidase at pH 4.5 (AID 992). Further: 0% is about no effect. An outline of the steps: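 Fluorogenic 4-MU alpha-D-galactoside (80 uM) hydrolysis, 2 nM enzyme, pH 4.5 citrate buffer + 0.005% Tween-20; 20 min RT; NaOH/glycine pH 10 stop; Ex365/Em440. Compounds titrated 0.7 nM–77 uM; Hill-equation AC50.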
Alpha-galactosidase A (Homo sapiens), sequence (P06280 whole entry, looked up): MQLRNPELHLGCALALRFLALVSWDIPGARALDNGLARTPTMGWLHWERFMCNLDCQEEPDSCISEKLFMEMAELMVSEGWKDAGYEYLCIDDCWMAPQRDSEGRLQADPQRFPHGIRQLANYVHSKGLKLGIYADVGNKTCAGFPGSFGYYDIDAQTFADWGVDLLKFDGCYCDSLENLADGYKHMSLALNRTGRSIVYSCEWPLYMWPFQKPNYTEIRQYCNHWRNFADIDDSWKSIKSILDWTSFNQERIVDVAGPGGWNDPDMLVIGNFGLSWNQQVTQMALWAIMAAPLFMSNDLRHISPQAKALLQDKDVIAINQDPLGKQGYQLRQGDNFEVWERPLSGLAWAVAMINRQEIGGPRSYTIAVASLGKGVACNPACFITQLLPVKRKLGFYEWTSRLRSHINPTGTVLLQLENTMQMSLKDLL

Assay [15] deals with alpha-glucosidase (Oryza sativa, rice) (UniProt Q653V4). In words: Counterscreen for Glucocerebrosidase Inhibitors: qHTS Assay for Rice alpha-Glucosidase at pH 5.0 (AID 997).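 Further: 0% = full activity with enzyme and -100% = basal without enzyme.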 An outline of the steps:
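Endpoint fluorogenic assay at pH 5.0: compounds (0.7 nM to 77 uM) titrated against 4 nM rice enzyme and 400 uM 4-MU-alpha-glucoside for 20 min at room temperature; NaOH/glycine stop, read ex 365/em 440 nm, Hill-fitted AC50.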

Assay [16] addresses Ubiquitin carboxyl-terminal hydrolase 1 (Homo sapiens) (UniProt O94782). Description: Inhibitors of USP1/UAF1: Pilot qHTS (AID 504865).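 Further: rhodamine fluorescence freed from ubiquitin-rhodamine substrate followed over time; top concentration of the series differs between compounds; on the % scale 0 is the no-effect control and ±100 the full control effect; nearly all actives have a fitted effect of over 35% in size.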 An outline of the steps: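 Kinetic fluorescence assay: 1nM USP1/UAF1, 15 min compound preincubation, then 150nM Ub-Rho; 480/540 nm.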
Assay [17] in a line: qHTS Assay for Identification of Small Molecule Agonists for Hypoxia Response Element Signaling Pathway (AID 914; active means well fitted activation curve with a large enough effect in the signal ratio, with a control signal flat, not every such curve was filed as active; the % refers to the signal ratio; further: % of control where 0% means no effect). Particulars: ME-180 (cervical carcinoma) HRE-bla reporter, beta-lactamase ratio, CoCl2, 17 h; activation: hits give high values. An outline of the steps:
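HRE-bla ME-180 cells with beta-lactamase reporter under hypoxia response element, compounds with EC50 CoCl2 for 17 hours at 37 C. CCF4 substrate, 460nm/530nm emission ratio gave %Activity; AC50 from titration series.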

For assay [18], the target named is Cytochrome P450 3A4 (Homo sapiens) (UniProt P08684). In words: qHTS Assay for Activators of Cytochrome P450 3A4 (AID 885). Further: nearly all actives have a fitted effect of over 65% in size. An outline of the steps:
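Activators are scored by enhanced luminescence from CYP3A4 conversion of luciferin-PPXE (25uM, equal to KM) to luciferin, after 60 min at RT with an NADPH-regenerating system.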

Assay [19] concerns the target Cytochrome P450 2D6 (Homo sapiens) (UniProt P10635). In words: qHTS Assay for Inhibitors and Substrates of Cytochrome P450 2D6 (AID 891). Further: potency means the concentration at half of the fitted maximal effect; nearly all actives have a fitted effect of over 60% in size. An outline of the steps:
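Luminescent read-out of luciferin formed by 5 nM human CYP2D6 demethylating 30 uM Luciferin-ME EGE (Km level) over 60 min at room temperature after NADPH regeneration addition. Data normalized to full inhibition by 1.43 uM quinidine.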

We go through 10 molecules from PubChem BioAssay (NCATS).

Values without a mark were called inactive. Results filed as inconclusive are left out. The source made the active and inactive calls. Unless noted, the call rests on the fitted dose curve; in most records, active means well fitted curve in the direction sought with a large enough effect; inconclusive means small, poorly fitted or top-dose-only effect, or another doubt; inactive means no such curve, though single readings can be large; an effect the other way counts as inactive or inconclusive.

Guanine nucleotide-binding protein G(i) subunit alpha-1 (Homo sapiens), sequence (P63096 whole entry, looked up): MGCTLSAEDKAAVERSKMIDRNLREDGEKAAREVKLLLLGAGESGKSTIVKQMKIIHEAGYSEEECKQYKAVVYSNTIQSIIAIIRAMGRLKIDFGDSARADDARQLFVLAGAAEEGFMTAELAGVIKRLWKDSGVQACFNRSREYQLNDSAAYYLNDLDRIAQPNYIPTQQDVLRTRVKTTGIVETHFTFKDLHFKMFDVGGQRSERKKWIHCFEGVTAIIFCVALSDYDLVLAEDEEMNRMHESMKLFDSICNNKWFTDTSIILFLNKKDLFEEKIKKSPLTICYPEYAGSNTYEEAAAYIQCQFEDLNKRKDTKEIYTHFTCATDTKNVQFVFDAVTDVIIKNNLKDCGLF
Glucocorticoid receptor (Homo sapiens), sequence (P04150 whole entry, looked up, the tested form may be a part): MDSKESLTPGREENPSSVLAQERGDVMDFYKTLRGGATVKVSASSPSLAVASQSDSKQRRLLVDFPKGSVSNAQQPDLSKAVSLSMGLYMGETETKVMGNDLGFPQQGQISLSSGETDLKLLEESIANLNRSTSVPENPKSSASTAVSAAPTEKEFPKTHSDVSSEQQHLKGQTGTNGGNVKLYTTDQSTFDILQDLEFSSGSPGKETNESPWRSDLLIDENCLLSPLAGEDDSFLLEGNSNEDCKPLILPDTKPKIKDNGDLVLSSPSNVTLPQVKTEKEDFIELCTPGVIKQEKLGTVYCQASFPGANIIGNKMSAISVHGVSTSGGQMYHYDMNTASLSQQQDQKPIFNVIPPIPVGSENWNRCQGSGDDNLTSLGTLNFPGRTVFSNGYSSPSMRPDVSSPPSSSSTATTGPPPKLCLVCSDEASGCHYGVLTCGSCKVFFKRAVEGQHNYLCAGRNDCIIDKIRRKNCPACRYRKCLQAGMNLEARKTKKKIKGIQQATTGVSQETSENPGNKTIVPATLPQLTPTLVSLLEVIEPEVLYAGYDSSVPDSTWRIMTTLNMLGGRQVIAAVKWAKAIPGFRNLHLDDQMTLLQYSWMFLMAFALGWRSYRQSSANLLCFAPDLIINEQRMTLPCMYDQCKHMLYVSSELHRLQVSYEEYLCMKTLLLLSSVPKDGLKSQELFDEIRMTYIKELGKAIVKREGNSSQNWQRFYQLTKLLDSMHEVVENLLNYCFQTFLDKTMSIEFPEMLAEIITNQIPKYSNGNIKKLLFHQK
Muscarinic acetylcholine receptor M1 (Rattus norvegicus), sequence (P08482 whole entry, looked up): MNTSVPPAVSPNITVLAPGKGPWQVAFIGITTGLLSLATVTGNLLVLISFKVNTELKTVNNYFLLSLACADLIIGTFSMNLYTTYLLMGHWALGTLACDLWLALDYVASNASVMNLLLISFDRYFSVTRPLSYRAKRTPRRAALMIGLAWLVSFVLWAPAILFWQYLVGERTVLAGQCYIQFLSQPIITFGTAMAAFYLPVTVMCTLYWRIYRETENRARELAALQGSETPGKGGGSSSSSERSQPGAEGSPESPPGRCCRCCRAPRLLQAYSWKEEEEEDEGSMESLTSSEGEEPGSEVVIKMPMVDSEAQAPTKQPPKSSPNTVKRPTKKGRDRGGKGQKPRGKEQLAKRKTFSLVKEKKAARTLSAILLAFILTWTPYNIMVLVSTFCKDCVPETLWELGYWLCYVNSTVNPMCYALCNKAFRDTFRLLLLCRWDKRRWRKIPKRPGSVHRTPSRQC
Pyruvate kinase (Leishmania mexicana), sequence (Q27686 2-499 E452W): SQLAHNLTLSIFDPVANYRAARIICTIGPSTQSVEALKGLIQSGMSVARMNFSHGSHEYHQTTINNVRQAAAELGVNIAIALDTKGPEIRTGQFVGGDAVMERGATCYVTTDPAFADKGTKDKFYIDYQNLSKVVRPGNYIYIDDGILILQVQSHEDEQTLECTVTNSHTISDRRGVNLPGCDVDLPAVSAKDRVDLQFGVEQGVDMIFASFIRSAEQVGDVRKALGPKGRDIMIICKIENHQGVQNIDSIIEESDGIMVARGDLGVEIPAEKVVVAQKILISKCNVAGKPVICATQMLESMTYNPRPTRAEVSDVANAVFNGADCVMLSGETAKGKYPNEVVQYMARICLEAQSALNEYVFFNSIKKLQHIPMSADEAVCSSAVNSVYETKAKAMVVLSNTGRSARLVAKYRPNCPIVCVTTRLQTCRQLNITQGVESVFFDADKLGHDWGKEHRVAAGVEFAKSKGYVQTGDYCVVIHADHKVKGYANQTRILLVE
Cytochrome P450 3A4 (Homo sapiens), sequence (P08684 whole entry, looked up): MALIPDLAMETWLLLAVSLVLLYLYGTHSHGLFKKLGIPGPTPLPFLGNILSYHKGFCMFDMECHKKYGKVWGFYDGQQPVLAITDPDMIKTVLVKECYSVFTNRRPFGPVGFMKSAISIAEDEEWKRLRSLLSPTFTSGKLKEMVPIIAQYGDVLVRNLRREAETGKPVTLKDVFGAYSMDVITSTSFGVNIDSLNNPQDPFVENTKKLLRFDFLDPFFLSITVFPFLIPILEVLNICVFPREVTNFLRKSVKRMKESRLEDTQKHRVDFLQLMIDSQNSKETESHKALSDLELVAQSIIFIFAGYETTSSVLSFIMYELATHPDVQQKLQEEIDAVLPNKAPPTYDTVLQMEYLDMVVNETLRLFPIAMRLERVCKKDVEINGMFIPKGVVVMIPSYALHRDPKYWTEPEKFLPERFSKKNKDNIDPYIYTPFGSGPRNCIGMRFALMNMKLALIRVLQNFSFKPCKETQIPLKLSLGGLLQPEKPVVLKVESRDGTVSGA
Cytochrome P450 2D6 (Homo sapiens), sequence (P10635 whole entry, looked up): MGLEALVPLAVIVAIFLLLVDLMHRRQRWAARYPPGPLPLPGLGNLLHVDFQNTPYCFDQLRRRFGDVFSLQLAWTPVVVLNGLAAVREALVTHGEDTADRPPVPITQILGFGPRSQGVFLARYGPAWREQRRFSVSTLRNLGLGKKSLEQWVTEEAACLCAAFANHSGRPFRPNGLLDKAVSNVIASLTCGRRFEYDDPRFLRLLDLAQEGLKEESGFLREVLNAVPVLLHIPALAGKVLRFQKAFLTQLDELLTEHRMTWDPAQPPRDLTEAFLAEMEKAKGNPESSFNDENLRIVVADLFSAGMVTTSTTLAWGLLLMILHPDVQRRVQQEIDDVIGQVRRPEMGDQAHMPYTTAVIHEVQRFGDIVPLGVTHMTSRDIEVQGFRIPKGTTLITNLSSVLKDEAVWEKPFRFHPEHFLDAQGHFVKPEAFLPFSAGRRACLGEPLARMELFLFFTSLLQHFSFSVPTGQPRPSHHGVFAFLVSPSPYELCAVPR

For the molecule `N[C@H](Cc1cccc(-c2ccccc2CP(=O)(O)O)c1)C(=O)O`, the activity change, negative = inhibition in assay [1] was 8.92% [at 38 µM]; in [2] it was 12.7% [at 38 µM]. Further, the activity, negative = inhibition in [3] was 1.71% [at 38 µM]. Besides, the Potency in assay [4] and in assay [5] was over 46 µM each time. In addition, the Potency result in assay [6], in assay [7], in [9], in assay [10], in [11] and in [12] was “inactive” throughout. Further, the call in assay [8], in assay [13], in assay [14] and in assay [15] was inactive.

As for `Cc1nnc2n(-c3ccccc3)c(=O)c3c4c(sc3n12)CC(C)CC4` (centres undefined), the activity change, negative = inhibition in [1] was 3.4%; in assay [2], -3.87%. Further, the activity, negative = inhibition in assay [3] is -2.29%. In addition, in assay [4], the Potency is over 20.6 µM.

For the molecule `CN(C)C(=O)c1ccc(-c2ccc3ncnc(NC4CC4)c3c2)cc1`, the activity change, negative = inhibition in assay [1] was -22.9% [at 7.69 µM]; in assay [2], 12.3% [at 7.69 µM]. The activity, negative = inhibition in assay [3] is -3.61% [at 7.69 µM]. Further, in [4], the Potency was over 46 µM. The Potency result in assay [6], in assay [7] and in assay [16] was “inactive” throughout.

`O=c1[nH]c(=O)n([C@H]2C[C@H](O)[C@H](CO)O2)cc1/C=C\Br`: the activity change, negative = inhibition in assay [1] was -6.02% [at 38 µM]; in [2] it was 3.97% [at 38 µM]. In addition, in assay [3], the activity, negative = inhibition is 6.62% [at 38 µM]. Further, the Potency in assay [4] and in assay [5] was over 46 µM throughout. Also, the Potency result in assay [6], in assay [7], in assay [9], in assay [10], in [11] and in assay [12] was “inactive” in each case. Moreover, the molecule was called inactive in [8], in assay [13], in [14] and in assay [15]. Further, in assay [17], the activation is 0.219%.

As for `COc1cccc(C2C(C#N)=C(N)Oc3cc(C)[nH]c(=O)c32)c1OC` (centres undefined), the activity change, negative = inhibition in assay [1] was -18.5%; in assay [2], 0.0621%. Further, the activity, negative = inhibition in [3] was -3.84%. Besides, the Potency in assay [4] was over 20.6 µM.

With `O=C(O)C[C@@H]1CCCc2ccccc2[C@H]1O`, the results for the activity change, negative = inhibition in assay [1] and in assay [2] were 1.66% [at 38 µM] and 2.27% [at 38 µM], respectively. Moreover, in [3], the activity, negative = inhibition was -11.9% [at 38 µM]. Besides, the Potency in assay [4] and in assay [5] was over 46 µM each time. For the same molecule, the Potency result in assay [6], in assay [7], in [10], in assay [11] and in assay [12] was “inactive” throughout. For the same molecule, the result in assay [8], in assay [13], in [14] and in [15] was inactive.

Take `CC(=O)S[C@@H]1CC2=CC(=O)CC[C@@]2(C)[C@H]2CC[C@]3(C)[C@H](CC[C@@]34CCC(=O)O4)[C@H]12`: the figures for the activity change, negative = inhibition in [1] and in [2] were 19.8% [at 38 µM] and -10% [at 38 µM], respectively. The activity, negative = inhibition in assay [3] was -9.34% [at 38 µM]. Also, the Potency in assay [4] was 1.4 µM (active); in assay [5] it was over 46 µM. In addition, the Potency result in assay [7], in assay [10] and in assay [12] was “inactive” each time. Besides, the outcome in [8], in assay [13], in assay [14] and in assay [15] was inactive.

As to `Cn1c(=O)c2c(nc(/C=C\c3cccc(Cl)c3)n2C)n(C)c1=O`, the values for the activity change, negative = inhibition in assay [1] and in [2] were 7.2% [at 38 µM] and -6.69% [at 38 µM], respectively. Besides, the activity, negative = inhibition in [3] is -14.4% [at 38 µM]. The Potency in assay [4] and in assay [5] was over 46 µM throughout. For the same molecule, the Potency entry in assay [6], in assay [7], in assay [10], in assay [11] and in [12] was “inactive” throughout. Also, the molecule was called inactive in assay [8], in [13], in assay [14] and in assay [15].

With `COc1cccc(OC)c1OCCNC[C@@H]1CSc2ccccc2O1`, the activity change, negative = inhibition in assay [1] was 18% [at 38 µM]; in assay [2], -12.7% [at 38 µM]. In assay [3], the activity, negative = inhibition is -23.8% [at 38 µM]. In addition, the Potency in assay [4] and in assay [5] was over 46 µM in each case. Moreover, the Potency entry in [6], in [7], in assay [9], in [10] and in assay [12] was “inactive” each time. The outcome in assay [8], in assay [13], in assay [14] and in [15] was inactive.

On to `CCCN1C[C@@H](CSC)C[C@H]2c3cccc4[nH]cc(c34)C[C@@H]21`, for which the activity change, negative = inhibition is 10.4% [at 38 µM] in assay [1] and -24.1% [at 38 µM] in assay [2]. For the same molecule, the activity, negative = inhibition in assay [3] was -10.6% [at 38 µM]. Further, the values for the Potency in assay [4], in assay [5] and in [19] were over 46 µM, over 46 µM and 0.1 µM (active), respectively. The result in assay [8], in assay [13], in assay [14] and in assay [15] was inactive. Besides, the Potency result in assay [18], in [9], in assay [10] and in [12] was “inactive” throughout.
